# Experimental data as given in PubChem BioAssay (NCATS).
# “And” between values parts separate entries of the source, which are not always exact repeats. Identical values can stand only once. Records with an inconclusive call do not appear. Where a call stands in place of a potency, no number is given. A number with no mark means an inactive call. The source made the active and inactive calls. The call rests on the fitted dose curve; in most records, active means well fitted curve in the direction sought with a large enough effect; inconclusive means small, poorly fitted or top-dose-only effect, or another doubt; inactive means no such curve, though single readings can be large; an effect the other way counts as inactive or inconclusive.
# What was measured:
# [1] = target: Cellular tumor antigen p53 (Homo sapiens) (UniProt P04637); test: Primary qHTS for small molecule compounds that upregulate eGFP-tagged delta133p53alpha (in N-terminal) cells. (AID 2060322); conditions: NCI-H358 eGFP-delta133p53alpha fluorescence, 24 h; activation: stronger effect = higher value; further: nearly all actives have a fitted effect of over 75% in size; further: potency means the concentration at half of the fitted maximal effect;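 on activation: cells pre-induced with doxycycline then dosed without doxycycline; series mostly up to about 56 µM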
# Summary of the method: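 NCI-H358 cells pre-induced 24 h with 10 ng/ml doxycycline for eGFP-delta133p53alpha, plated dox-free and exposed 24 h at 37C to titrated compounds. Fixed, Hoechst-stained; gated GFP peak intensity by laser scanning cytometry, normalized to DMSO (0%) and 57.5 uM 5-azacytidine (100%).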
# [2] = target: Aldehyde dehydrogenase, mitochondrial (Homo sapiens) (UniProt P05091); test: qHTS for Inhibitors of the Aldehyde Dehydrogenase Family (ALDH2) Primary screen (AID 2061308); further: nearly all actives have a fitted effect of over 55% in size
# [3] = target: Retinaldehyde dehydrogenase 3 (Homo sapiens) (UniProt P47895); test: qHTS for Inhibitors of the Aldehyde Dehydrogenase Family (ALDH1A3) Validation screen (AID 2061312); further: nearly all actives have a fitted effect of over 45% in size; further: potency means the concentration at half of the fitted maximal effect
# [4] = target: Retinaldehyde dehydrogenase 3 (Homo sapiens) (UniProt P47895); test: qHTS for Inhibitors of the Aldehyde Dehydrogenase Family (ALDH1A3) Primary screen (AID 2061315)
# [5] = BET inhibitor-based combinations targeting novel dependencies in MECOM-rearranged (r) AML: SET-2 cell line (AID 2202231); conditions: SET-2 AML cells viability, CellTiter-Glo luminescence, 48 h; viability: stronger effect = lower value, concentration not given here; further: nearly all actives have a fitted effect of over 35% in size; further: potency means the concentration at half of the fitted maximal effect
# Summary of the method: (§1)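 Viability of cells (500 per well) is scored by luminescent CellTiter-Glo at 48 hr post-dosing. Eleven-point titrations are normalized to DMSO and empty controls and reduced to AUC values.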
# [6] = BET inhibitor-based combinations targeting novel dependencies in MECOM-rearranged (r) AML: OCI-AML3 cell line (AID 2202232); conditions: Potency: OCI-AML3 viability; further: nearly all actives have a fitted effect of over 35% in size; further: potency means the concentration at half of the fitted maximal effect
# Summary of the method: as §1
# [7] = BET inhibitor-based combinations targeting novel dependencies in MECOM-rearranged (r) AML: UCSD-AML1 cell line (AID 2202235); further: nearly all actives have a fitted effect of over 40% in size; further: potency means the concentration at half of the fitted maximal effect
# Summary of the method: (§2)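 Using pin-tool transfer, drugs were added in 11 doses to cells (500/well), incubated 48 hr, and assessed with CellTiter-Glo. Z-AUC is a mean-centring transformation applied separately to each screened line.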
# [8] = BET inhibitor-based combinations targeting novel dependencies in MECOM-rearranged (r) AML: AML-191 cell line (AID 2202236; further: nearly all actives have a fitted effect of over 35% in size; further: potency means the concentration at half of the fitted maximal effect)
# Summary of the method: as §1
# [9] = BET inhibitor-based combinations targeting novel dependencies in MECOM-rearranged (r) AML: MV-4-11 cell line (AID 2202233); further: nearly all actives have a fitted effect of over 45% in size; further: potency means the concentration at half of the fitted maximal effect
# Summary of the method: as §2
# [10] = BET inhibitor-based combinations targeting novel dependencies in MECOM-rearranged (r) AML: HNT-34 cell line (AID 2202234); further: nearly all actives have a fitted effect of over 35% in size; further: potency means the concentration at half of the fitted maximal effect
# Summary of the method: as §2
# [11] = BET inhibitor-based combinations targeting novel dependencies in MECOM-rearranged (r) AML: AML-194 cell line (AID 2202237; further: nearly all actives have a fitted effect of over 40% in size; further: potency means the concentration at half of the fitted maximal effect)
# Summary of the method: as §1
# Sequence of Cellular tumor antigen p53 (Homo sapiens) (P04637 whole entry, looked up): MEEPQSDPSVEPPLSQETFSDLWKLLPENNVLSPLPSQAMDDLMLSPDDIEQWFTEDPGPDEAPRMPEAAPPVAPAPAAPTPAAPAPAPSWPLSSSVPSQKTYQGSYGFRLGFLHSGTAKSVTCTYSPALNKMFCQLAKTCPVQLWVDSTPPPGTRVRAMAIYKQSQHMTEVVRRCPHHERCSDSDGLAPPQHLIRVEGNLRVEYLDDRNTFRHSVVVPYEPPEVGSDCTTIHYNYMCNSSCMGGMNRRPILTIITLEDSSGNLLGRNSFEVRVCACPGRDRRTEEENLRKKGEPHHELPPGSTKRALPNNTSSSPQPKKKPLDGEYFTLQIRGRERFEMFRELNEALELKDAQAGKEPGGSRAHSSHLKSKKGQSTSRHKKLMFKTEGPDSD
Structure (SMILES),activation [1],Potency [2],Potency [3],Potency [4],Potency [5],Potency [6],Potency [7],Potency [8],viability [5] [%],Potency [9],Potency [10],Potency [11],Potency [1]
CCC(CC)C(c1ccc(Nc2nc3ccccc3s2)cc1)n1cncn1 (stereo unspecified),17.2%,inactive,inactive,inactive,20.9 µM (active),11.8 µM (active),inactive,16.6 µM (active),–,–,–,–,–
CC(C)(N)C(=O)N[C@H](COCc1ccccc1)C(=O)N1CCC2(CC1)CN(S(C)(=O)=O)c1ccccc12,18.6% and 11%,inactive,inactive,inactive,–,11.8 µM (active),–,20.9 µM (active),104,10.5 µM (active),–,–,–
O=C(c1ccc(NS(=O)(=O)c2cccc3cccnc23)cc1)N1CCN(CC2CC2)CC1,-3.34%,inactive,inactive,inactive,–,–,inactive,inactive,115,inactive,inactive,inactive,–
Cc1nnc(C(C)C)n1C1CC2CCC(C1)N2CC[C@H](NC(=O)C1CCC(F)(F)CC1)c1ccccc1 (stereo partly specified),-6.68%,inactive,inactive,inactive,–,inactive,inactive,inactive,113,–,inactive,inactive,–
CN1CC[C@@H](NC(=O)Nc2ccc(C#N)cc2)C[C@@H]1c1nc2ccccc2[nH]1,-0.477%,inactive,3.98 µM (active),inactive,–,inactive,inactive,inactive,117,–,–,inactive,–
COc1ccc(CCC(=O)Nc2nc3ccc(Cl)cc3s2)cc1OC,9.8% and 1.91%,inactive,inactive,inactive,–,inactive,inactive,inactive,120,–,–,inactive,–
CC1(C)CCC(c2ccc(Cl)cc2)=C(CN2CCN(c3ccc(C(=O)NS(=O)(=O)c4ccc(N[C@H](CCN5CCOCC5)CSc5ccccc5)c(S(=O)(=O)C(F)(F)F)c4)cc3)CC2)C1,–,inactive,inactive,inactive,1.32 µM (active),–,1.05 µM (active),0.742 µM (active),–,0.332 µM (active),468 nM (active),833 nM (active),26.9 µM (active)
O=C(c1cc(Cc2n[nH]c(=O)c3ccccc23)ccc1F)N1CCN(C(=O)C2CC2)CC1,8.16% and -16.2%,inactive,inactive,inactive,–,–,–,–,80.3,8.33 µM (active),–,–,–
CC(C)(C)NC(=O)Nc1cccc(Nc2ncc(F)c(NC(C)(C)CO)n2)c1,-4.76% and -4.3%,inactive,inactive,inactive,16.6 µM (active),3.72 µM (active),3.72 µM (active),–,–,2.63 µM (active),–,5900 nM (active),–
O=C(C(c1ccccc1)c1ccccc1)N1CCN(CC(O)COc2cccc3ncccc23)CC1 (stereo unspecified),4.77%,inactive,inactive,inactive,20.9 µM (active),11.8 µM (active),–,18.6 µM (active),–,18.6 µM (active),–,–,–
CCCCNc1ncc2c(-c3ccc(CN4CCN(C)CC4)cc3)cn(C3CCC(O)CC3)c2n1 (stereo unspecified),–,inactive,inactive,inactive,14.8 µM (active) and 11.8 µM (active),6.61 µM (active) and 4.68 µM (active),4.17 µM (active) and 3.32 µM (active),833 nM (active) and 1.18 µM (active),–,–,1.05 µM (active) and 1.18 µM (active),742 nM (active) and 1.05 µM (active),21.3 µM (active)
CNC(=O)c1ccc(-c2cnc3ncc(Cc4ccc5ncccc5c4)n3n2)cc1F,-4.61% and -7.16%,inactive,inactive,inactive,–,inactive,inactive,–,95.9,–,18600 nM (active),inactive,–
CC(C)OC(=O)C1=CN(C(=O)c2ccc(F)c(F)c2)CC(C)(C)c2c1[nH]c1ccccc21,-3.85% and 0.955%,inactive,inactive,inactive,–,–,inactive,inactive,109,inactive,inactive,inactive,–
CCCN1CCN(c2ccc(C(=O)NC3(C(=O)NCC#N)CCCCC3)cc2)CC1,-6.68%,inactive,inactive,inactive,–,–,inactive,inactive,102,inactive,inactive,inactive,–
